From PubChem BioAssay
Hits are enriched below; roughly 17% of the tested compounds scored in any of these assays.
TDP1 block: TDP1 (human) enzyme inhibition | AID 485290 | Q9NUW8 | Potency, µM (top dose mostly 130 µM), for the others: at the highest dose activity change, negative = inhibition, most hits filed as inhibitors | recombinant TDP1, AlphaScreen DNA substrate cleavage | hit rate 0.28% among 350,000; note: % is set by controls: 0 for no effect and ±100 for the full control effect; nearly all actives have a fitted effect of over 40% in size
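Steps: enzyme plus compound, 15 min RT; add biotin/phosphotyrosine-FITC oligonucleotide (15 nM final), react 5 min; add donor/acceptor beads (10 ug/ml final), 10 min; read AlphaScreen. Tdp1 at 1 nM final.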
TDP1 cell CPT: DT40-hTDP1 cell growth loss with CPT; chicken DT40 Tdp1-/-;hTDP1 cells + 20 nM CPT, ATP luminescence, 48 h; Potency, µM (top dose mostly 46.2 µM), for inactives: at the top dose activity change, negative = growth inhibition, hits mostly inhibitors; hit rate 12% among 420,000; AID 686979; note: % is set by controls: 0 for no effect and ±100 for the full control effect; nearly all actives have a fitted effect of over 55% in size
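Chicken DT40 Tdp1-/- cells complemented with human TDP1, 400 cells/well, exposed to compounds plus 20 nM camptothecin for at least 48 h at 37 C; viability read as ATP content by CellTiter-Glo luminescence.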
DT40 TDP1 no CPT: qHTS for Inhibitors of human tyrosyl-DNA phosphodiesterase 1 (TDP1): qHTS in cells in absence of CPT; DT40 Tdp1-/- hTDP1 cells, no CPT, ATP luminescence, 48 h; Potency, µM (series often up to 46.2 µM), for the others: top-dose activity change, negative = growth inhibition, most hits filed as inhibitors; hit rate 15% among 420,000; AID 686978, 2013; note: % is set by controls: 0 for no effect and ±100 for the full control effect; nearly all actives have a fitted effect of over 55% in size
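DT40 Tdp1-/-;hTDP1 cells, no CPT (DMSO vehicle only), 400 cells/well; compounds pin-transferred; ≥48 hr, 37 °C; CellTiter-Glo 30 min RT dark, luminescence read.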
ClpP mod: qHTS Assay for Activators of ClpP; purified B. subtilis ClpP, FRET peptide cleavage, 20 min; hit rate 1.9% among 340,000; Potency, µM (series often up to 57.5 µM), without a hit: at the top dose activity change, negative = active; AID 651965, 2013; active = well fitted falling curve with a large enough effect; inconclusive = small, poorly fitted or top-dose-only effect; inactive = no such curve, though single readings can be large or run the other way; note: the source files actives as falling curves though it sought activators and does not explain the sign; nearly all actives have a fitted effect of over 65% in size
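Buffer: 100 mM Tris/HCl pH8, 100 mM KCl, 0.05% low protease BSA, 2.5% glycerol, 0.01% Tween-20. ClpP 10 microg/mL final; 20 min RT; delta FRET normalized to ADEP and DMSO controls.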
Starred values were filed as active, the others as inactive; ? = inconclusive; . = no result given; [ ] = remark or other dose. Unless noted, calls come from the whole dose curve; as a rule, active = well fitted curve in the direction sought with a large enough effect; inconclusive = small, poorly fitted or top-dose-only effect, or another doubt; inactive = no such curve, though single readings can be large; an effect the other way counts as inactive or inconclusive. Potency is the fitted concentration of half-maximal effect.

SMILES | TDP1 block | TDP1 cell CPT | DT40 TDP1 no CPT | ClpP mod
CCC(=O)N1CCN(c2ccnc3cc(Cl)ccc23)CC1 | 4% | ? | ? | .
CCOc1ccc(C(=O)NC(=S)Nc2ccc(NC(=O)c3ccco3)c(C)c2)cc1[N+](=O)[O-] | 3% | -14% | -5% | -2%
COc1ccc(CNC(=O)c2cc(S(=O)(=O)N3CCCCC3)ccc2N2CCOCC2)cc1OC | . | ? | 9.2µM* | -4%
CC1CC(OC(=O)CN2CCCCC2)CC(C)(C)C1 (stereo not given) | 4% | . | . | .
N=C(N)SCCN=C(N)N | 13% | . | . | .
COc1cccc(COc2cc3ccccc3nc2C)c1 | 0% | 10µM* | 9.2µM* | -4%
Cc1ccc(NC(=O)Nc2cccc([N+](=O)[O-])c2)cc1F | 5% | ? | 16µM* | -1%
CCOC(=O)C1CCCN(Cc2nc(N)nc(Nc3ccc(OC)cc3)n2)C1 (stereo not given) | 9% | 29µM* | ? | 1%
COc1ccc(N(C(=O)c2snc(C(N)=O)c2N)C(C(=O)NC2CCCC2)c2ccco2)cc1 (stereo not given) | . | 3% | ? | .
COC(=O)c1ccc(CNC(=O)Cn2cnc3c(SC)nc(N)nc32)cc1 | 0% | 23µM* | ? | -6%
Cc1ccc(NC(=O)Nc2cnccn2)cc1 | 2%[56.1 µM] | -18% | 18% | -7%
CN(CCO)C(=O)c1c(NC(=O)c2ccccc2)sc2c1CCCC2 | . | -6% | -7% | .
CCOc1ccc(NC(=O)CC2C(=O)N(c3ccc(OC)c(Cl)c3)C(=S)N2C2CC2)cc1 (stereo not given) | 1% | 7% | ? | 1%
O=c1oc2ccccc2nc1/C=C(O)/C=C/c1ccc(F)cc1 | 0% | 9.2µM* | 15µM* | 1%
CC1(C(=O)Nc2ccc3c(c2)OCCO3)CN(S(C)(=O)=O)CC(=O)N1C1CCCCCC1 (stereo not given) | . | 15% | -6% | 4%
Cc1cccc(C)c1OCC(=O)N(Cc1ccco1)Cc1ccco1 | 5% | ? | 23µM* | 1%
Cc1c(Br)c([N+](=O)[O-])nn1CC(=O)NCCc1c[nH]c2ccccc12 | 1% | -31% | ? | 1%
COc1cc(/C=N\Nc2ccc([N+](=O)[O-])cc2)ccc1OCC(=O)Nc1ccc(C)c(C)c1 | 8% | ? | 18µM* | 0%
COc1ccc2oc(=Nc3ccccc3)c(-c3nc4ccccc4[nH]3)cc2c1 | 1% | 10µM* | ? | -3%
Cc1ccc(-n2ncc3c(SCc4ccccc4)ncnc32)cc1 | 0% | -12% | ? | 22µM*
CCc1ccc(C(=O)N/N=C(\C)c2cccnc2)s1 | 4% | -7% | 10% | 1%
CCOc1ccc(-c2cc(-c3nc(-c4ccc(C)cc4)no3)[nH]n2)cc1 | 5% | ? | ? | 0%
COCCN(C(=O)CSc1n[nH]c(-c2ccccc2)n1)c1c(N)n(CC(C)C)c(=O)[nH]c1=O | 1% | 14% | 7% | -3%
CCN1C(=O)[C@H]2[C@@H](c3ccc(-c4ccc(OC)cc4)cc3)N3CCC[C@@]3(C(=O)OC)[C@H]2C1=O | -6% | ? | 15µM* | 4%
CCN(C(=O)Cc1ccc(Br)cc1)C1CCCCC1 | 2% | 21µM* | ? | ?
SMILES | TDP1 block | TDP1 cell CPT | DT40 TDP1 no CPT | ClpP mod
CCC(C)NC(=O)c1sc2nc3n(c(=O)c2c1C)CCC3 (stereo not given) | 0% | 1% | -8% | -9%
C/C=C/c1ccc(OCCN2CCc3ccccc3C2)c(OC)c1 | -3% | ? | ? | .
COc1cccc(CNC(=O)c2cc(S(=O)(=O)N3CCOCC3)cn2C)c1 | . | 21µM* | 1% | -4%
Nc1nonc1C(=O)NCCNCc1cccc(Cl)c1Cl | -1% | -22% | -27% | 2%
O=C1NCCN(Cc2cccc(Oc3ccccc3)c2)C1CC(=O)N1CCCO1 (stereo not given) | 3% | -28% | -23% | .
CCC(=O)N1CCc2cc(CNS(=O)(=O)c3cc(OC)ccc3OC)ccc21 | 8% | -1% | -1% | -2%
COC(=O)c1sccc1NC(=S)Nc1cc(C)ccc1OC | 5% | 5% | 4% | -2%
Cc1ccc2cccc(NS(=O)(=O)c3ccccc3)c2n1 | 2% | ? | 21µM* | ?
O=C1Nc2ccc(Cl)cc2C12Nc1ccccc1-c1nnc(SCc3ccccc3F)nc1O2 (stereo not given) | -8% | 15µM* | ? | 53%
COCOCCn1cc(CN2CCS(=O)(=O)N(Cc3ccc(-c4ccc(Cl)c(Cl)c4)cc3)C(C)C2=O)nn1 (stereo not given) | . | 4.1µM* | 4.1µM* | 0%
Cc1ccc2cc(C#N)c(N3CCCN(S(=O)(=O)c4ccccc4)CC3)nc2c1 | 4% | ? | 26µM* | -13%
CN(C(=O)c1ccc(NC(=O)Cc2ccc(NC(=O)C3CCCN(C(=O)CCc4ccccc4)C3)cc2)cc1)C1CC1 (stereo not given) | 6% | ? | 13µM* | -3%
COc1ccc(CNC(=O)COC(=O)/C=C/c2cccc(Cl)c2)cc1 | 0% | -3% | -4% | .
CCc1c(C)c2ccccc2[nH]c1=O | . | -23% | ? | -25%
CCOc1ccc(CCNC(=O)CCc2c(C)nc3ncnn3c2C)cc1OCC | 5% | -23% | 2% | 1%
Cc1ccc(C)c2c1c1ccccc1n2C | 4% | 2% | -3% | .
Cc1cc(NC(=O)CN2CCOCC2)n(-c2nc3ccccc3s2)n1 | 4% | 15µM* | 21µM* | -2%
Cc1ccc(C)n1-n1c(C)nc2scc(-c3cccs3)c2c1=O | 9% | ? | 18µM* | 4%
O=C(CCC(=O)N1CCOc2ccc(Cl)cc21)NCCCN1CCC(Cc2ccccc2)CC1 | . | ? | 18µM* | 0%
O=C(CSc1ccccc1)NC1CCCCCC1 | 3% | 4% | -7% | 0%
COc1cccc(NC(=O)Cn2c(=O)n(-c3cccc(OC)c3)c(=O)c3sc4ccccc4c32)c1 | -1% | ? | ? | 28%
